Activity calls are given as the source filed them. Rule for the calls: active = hit-call score of the fitted dose curve at least 0.9, where 1 is the maximum; inactive = score below 0.9.

Read-out in assay [1]: Forkhead box O1 (FOXO1), FOXO1 (gene 2308)
Kind of assay: LTEA_HepaRG_FOXO1: Life Technologies and Expression Analysis (LTEA) Assay for Forkhead box O1 (FOXO1) using HepaRG (AID 2283456). To be noted: mRNA level, 48 h; actives raise or lower the signal. The procedure, abridged: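 HepaRG, 48 h exposure, 8-pt half-log series from 100 uM in 0.5% DMSO, duplicates; Fluidigm qRT-PCR mRNA, housekeeping-normalised; bidirectional fit vs DMSO baseline.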

Read-out in assay [2]: growth arrest and DNA damage 45 (GADD45A), GADD45A (gene 1647)
Description: LTEA_HepaRG_GADD45A: Life Technologies and Expression Analysis (LTEA) Assay for growth arrest and DNA damage 45 (GADD45A) using HepaRG (AID 2283458). To be noted: mRNA level, 48 h; actives raise or lower the signal. The procedure, abridged:
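GADD45A expression was measured by TaqMan qRT-PCR against three housekeeping genes (ACTB, GAPDH, POLR2A) after 48 h treatment of HepaRG cells. Eight-point half-log series up to 100 uM in 0.5% DMSO, run in duplicate.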

Read-out in assay [3]: Forkhead box O3 (FOXO3), FOXO3 (gene 2309)
Kind of assay: LTEA_HepaRG_FOXO3: Life Technologies and Expression Analysis (LTEA) Assay for Forkhead box O3 (FOXO3) using HepaRG (AID 2283459). The following applies: mRNA level, 48 h; actives raise or lower the signal. The procedure, abridged:
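qRT-PCR readout of FOXO3 transcript, normalized to three housekeeping genes (ACTB, GAPDH, POLR2A); gain or loss fitted against 0.5% DMSO vehicle. HepaRG cells, 48 h chemical exposure, 8-point half-log series, top 100 uM.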

Read-out in assay [4]: ABC Transporter (ABCB1), ABCB1 (gene 5243)
Kind of assay: LTEA_HepaRG_ABCB1: Life Technologies and Expression Analysis (LTEA) Assay for ABC Transporter (ABCB1) using HepaRG (AID 2283460). The following applies: mRNA level, 48 h; actives raise or lower the signal. The procedure, abridged:
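HepaRG, 48 h exposure, 8-pt half-log series from 100 uM, 0.5% DMSO vehicle, duplicates. Readout: ABCB1 transcript by Fluidigm TaqMan qRT-PCR, housekeeping-normalized; bidirectional curve fit vs DMSO baseline.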

Read-out in assay [5]: growth arrest and DNA damage 45 (GADD45B), GADD45B (gene 4616)
Description: LTEA_HepaRG_GADD45B: Life Technologies and Expression Analysis (LTEA) Assay for growth arrest and DNA damage 45 (GADD45B) using HepaRG (AID 2283461). The following applies: mRNA level, 48 h; actives raise or lower the signal. The procedure, abridged:
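Differentiated HepaRG cells, plated 48 h then switched to serum-free induction medium, were exposed 48 h in duplicate to eight half-log concentrations from 100 uM in 0.5% DMSO; mRNA quantified by qRT-PCR, normalized to ACTB/GAPDH/POLR2A, bidirectional fit versus DMSO.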

Read-out in assay [6]: ABC Transporter (ABCC3), ABCC3 (gene 8714)
Description: LTEA_HepaRG_ABCC3: Life Technologies and Expression Analysis (LTEA) Assay for ABC Transporter (ABCC3) using HepaRG (AID 2283462). The following applies: mRNA level, 48 h; actives raise or lower the signal. The procedure, abridged: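 HepaRG cells in serum-free induction medium were exposed for 48 h in duplicate to 8-point half-log concentrations topping at 100 uM in 0.5% DMSO. ABCC3 mRNA was measured by qRT-PCR normalized to ACTB, GAPDH and POLR2A, with bidirectional fitting versus DMSO.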

Read-out in assay [7]: ABC Transporter (ABCB11), ABCB11 (gene 8647)
Description: LTEA_HepaRG_ABCB11: Life Technologies and Expression Analysis (LTEA) Assay for ABC Transporter (ABCB11) using HepaRG (AID 2283463). To be noted: mRNA level, 48 h; actives raise or lower the signal. The procedure, abridged: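 HepaRG, 48 h exposure, 8-pt half-log CRC top 100 uM, 0.5% DMSO vehicle, duplicates. Readout: TaqMan qRT-PCR of ABCB11 mRNA, housekeeping-normalized (ACTB/GAPDH/POLR2A). Bidirectional fit vs DMSO baseline.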

Read-out in assay [8]: ABC Transporter (ABCC2), ABCC2 (gene 1244)
Description: LTEA_HepaRG_ABCC2: Life Technologies and Expression Analysis (LTEA) Assay for ABC Transporter (ABCC2) using HepaRG (AID 2283464). The following applies: mRNA level, 48 h; actives raise or lower the signal. The procedure, abridged: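 HepaRG cells were plated 48 h, switched to serum-free induction medium, then exposed in duplicate for 48 h to 8 concentrations (top 100 uM, half-log steps, 0.5% DMSO). ABCC2 mRNA was measured by qRT-PCR normalized to ACTB/GAPDH/POLR2A; bidirectional fitting versus DMSO.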

Read-out in assay [9]: Broad substrate specificity ATP-binding cassette transporter ABCG2 (Homo sapiens) (UniProt Q9UNQ0)
Description: LTEA_HepaRG_ABCG2: Life Technologies and Expression Analysis (LTEA) Assay for ABC Transporter (ABCG2) using HepaRG (AID 2283465). To be noted: mRNA level, 48 h; actives raise or lower the signal. The procedure, abridged:
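HepaRG, 48 h exposure, 8-pt half-log series from 100 uM, 0.5% DMSO vehicle, duplicates. Readout: ABCG2 transcript by qRT-PCR (Fluidigm array), housekeeping-normalized; bidirectional curve fit relative to DMSO baseline.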

The nature of assay [10]: CEETOX_H295R_TESTO: CeeTox H295R High-throughput Steroidogenesis Assay for Testosterone (TESTO) (AID 2283457). To be noted: actives raise or lower the signal. The procedure, abridged: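 H295R human adrenal cells in DMEM/F12 with ITS+ and Nu-Serum, exposed to chemicals for 48 h. Testosterone in medium measured by MTBE extraction, reverse-phase HPLC-MS/MS; bidirectional fit versus DMSO baseline. MTT viability checked in same wells.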

Broad substrate specificity ATP-binding cassette transporter ABCG2 (Homo sapiens), sequence (Q9UNQ0 whole entry, looked up): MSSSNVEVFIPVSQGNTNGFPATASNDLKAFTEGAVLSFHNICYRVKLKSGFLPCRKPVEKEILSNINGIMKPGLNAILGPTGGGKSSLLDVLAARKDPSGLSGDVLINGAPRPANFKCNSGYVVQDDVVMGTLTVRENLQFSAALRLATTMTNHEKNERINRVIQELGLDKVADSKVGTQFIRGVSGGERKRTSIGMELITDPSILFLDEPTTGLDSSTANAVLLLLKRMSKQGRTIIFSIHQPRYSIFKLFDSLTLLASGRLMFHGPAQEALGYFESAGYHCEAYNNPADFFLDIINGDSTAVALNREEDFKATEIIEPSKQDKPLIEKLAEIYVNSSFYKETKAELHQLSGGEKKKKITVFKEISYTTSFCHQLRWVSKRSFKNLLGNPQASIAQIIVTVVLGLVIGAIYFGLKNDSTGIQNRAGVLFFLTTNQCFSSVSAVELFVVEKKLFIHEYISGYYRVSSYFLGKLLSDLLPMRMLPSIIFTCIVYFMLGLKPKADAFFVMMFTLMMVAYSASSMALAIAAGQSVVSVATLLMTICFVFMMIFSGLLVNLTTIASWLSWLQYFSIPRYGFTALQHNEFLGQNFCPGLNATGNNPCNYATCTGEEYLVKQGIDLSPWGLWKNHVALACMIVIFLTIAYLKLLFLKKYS

For `Cc1cccc(C)c1N`, the outcome in assay [1], in [2], in assay [3], in [4], in assay [5] and in [6] was inactive. The result in assay [7], in [8] and in assay [9] was inactive.
Turning to `c1ccc(-c2ccccc2)cc1`, the call in [1], in [2], in [3], in assay [5], in assay [6] and in assay [7] was inactive. Besides, the outcome in assay [8] and in assay [9] was inactive.
On to `CCCCCCOC(=O)c1ccccc1C(=O)OCCCCCC`, for which the outcome in [1], in assay [2], in assay [3], in assay [5], in assay [6] and in assay [7] was inactive. The outcome in assay [8] and in [9] was inactive.
Turning to `O=S(=O)(O)C(F)(F)C(F)(F)C(F)(F)C(F)(F)C(F)(F)C(F)(F)F`, the compound was classed as inactive in [1], in assay [2], in [3], in assay [4], in assay [5] and in [6]. In addition, the call in [7], in [8] and in assay [9] was inactive.
For the compound `Cc1ccc(O)c(C)c1`, the result in assay [1], in assay [2], in assay [3], in [4], in [5] and in [6] was inactive. Also, the compound was called inactive in [7], in assay [8] and in assay [9].
Usually AC50 stands for the concentration giving half of the maximal activity seen. `CC1=C2C[C@H]3[C@@H](CC=C4C[C@@H](O)CC[C@@]43C)[C@@H]2CC[C@]12O[C@@H]1C[C@H](C)CN[C@H]1[C@H]2C`: the result in assay [1], in assay [10], in [2], in assay [3], in assay [5] and in assay [6] was inactive. In addition, the outcome in assay [7] and in assay [8] was inactive. Besides, in assay [9], the AC50 is 12.1 µM (active).
Consider `CCOP(=S)(OCC)SCSC(C)(C)C`, for which the call in assay [1], in assay [2], in assay [3], in [4], in assay [5] and in [6] was inactive. In addition, the call in assay [8] and in assay [9] was inactive. Besides, in assay [7], the AC50 was 18.6 µM (active).
Turning to `CCC(C)(c1ccc(O)cc1)c1ccc(O)cc1`, the compound was classed as inactive in [1], in assay [2], in assay [3], in [4], in [5] and in assay [6]. Besides, the outcome in [8] and in assay [9] was inactive. For the same compound, the half-maximal activity concentration (AC50) in [7] is 88.1 µM (active).
For the compound `O=C(NC(=O)c1cc(F)c(F)cc1Cl)Nc1cc(F)ccc1N1CCC(C(=O)O)CC1`, the result in assay [1], in assay [2], in [3], in assay [5], in [6] and in assay [8] was inactive. Also, in assay [9], the compound was classed as inactive. For the same compound, the AC50 in assay [4] was 21 µM (active); in assay [7], 2.05 µM (active).
For the compound `CN(C)CCO`, the compound was classed as inactive in [1], in assay [2], in [3], in assay [4], in assay [5] and in [6]. For the same compound, the result in [7], in [8] and in [9] was inactive.
As for `O=C(NC(=O)c1c(F)cccc1F)Nc1cc(Cl)c(OC(F)(F)C(F)F)c(Cl)c1`, the outcome in assay [1], in assay [10], in assay [2], in assay [3], in assay [5] and in assay [6] was inactive. Besides, the compound was classed as inactive in [8] and in assay [9]. For the same compound, the half-maximal activity concentration (AC50) in assay [7] was 50 µM (active).
In the case of `CC#Cc1cc(C)nc(Nc2ccccc2)n1`, the result in assay [1], in [2], in assay [4], in assay [6] and in assay [8] was inactive. The half-maximal activity concentration (AC50) was 7.38 µM (active) in [3], 19.2 µM (active) in assay [5], 9.09 µM (active) in assay [7] and 29.9 µM (active) in assay [9].
As for `ClC1=C(Cl)[C@]2(Cl)[C@@H]3[C@@H]4C[C@@H]([C@H]5O[C@@H]45)[C@@H]3[C@@]1(Cl)C2(Cl)Cl`, the result in assay [1], in assay [2], in assay [5], in [6] and in [7] was inactive. Further, the AC50 in assay [3] was 0.0321 µM (active); in assay [4], 0.0325 µM (active); in assay [8] it was 4.03 µM (active); in assay [9], 20.8 µM (active).
For the compound `Cc1cc(-c2ccc(N)c(C)c2)ccc1N`, the compound was classed as inactive in assay [1], in assay [2], in assay [4], in assay [6], in assay [8] and in [9]. Besides, the AC50 is 18 µM (active) in [3], 50 µM (active) in assay [5] and 22.4 µM (active) in assay [7].
Consider `CCCCCCCCOC(=O)c1ccccc1C(=O)OCCCCCCCC`, for which the outcome in assay [1], in assay [2], in [3], in assay [4], in [5] and in [6] was inactive. The call in assay [7], in assay [8] and in [9] was inactive.

These data come from PubChem BioAssay (EPA / NIEHS).
